“And” between values parts separate entries of the source, which are not always exact repeats. Equal entries are not always repeated. Out of some 260,000 compounds screened, about 1,500 (0.58%) were called active. About 5% were inconclusive and are not listed.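 How the source made its calls: active means inhibition above a set limit at one or more doses, reproduced on every date tested; inconclusive means results disagree between test dates, or hit never tested in dose response; inactive means the rest.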 These entries were drawn from the full list. Entries with a potency or affinity are not part of this list.
target: Virion infectivity factor (Human immunodeficiency virus type 1 group M subtype B (isolate BH10)) + Virion infectivity factor (Human immunodeficiency virus type 1 group M subtype B (isolate BRU/LAI)) + Virion infectivity factor (Human immunodeficiency virus type 1 group M subtype B (isolate PCV12)) + Virion infectivity factor (Human immunodeficiency virus type 1 group M subtype B (isolate HXB2)) + DNA dC->dU-editing enzyme APOBEC-3G (Homo sapiens) (UniProt P69720+P69721+P69722+P69723+Q9HC16); assay: inhibitors of Vif binding to APOBEC3G peptide, primary screen, biochemical, TR-FRET, GST-Vif 1-94, biotin-A3G peptide, dose response retest (AID 1117319); settings: stronger effect = higher value;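 further: Vif residues 1-94 fused to GST binding biotinylated APOBEC3G peptide 110-148; 0% = full assay without inhibitor and 100% = GST in place of GST-Vif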

Question: `Cc1ccc(OCC(=O)N2CCOCC2)cc1C` was tested. Which inhibition did it give?
Answer: -10.7% (inactive)

Question: How did the inhibition turn out when `CCCOc1ccc(N2C(=O)CC(N3CCN(CCN=CC4=C(O)CC(C)(C)CC4=O)CC3)C2=O)cc1` (stereo unspecified) was run?
Answer: 8.53% (inactive)

Question: With `CCOC(=O)C1CCN(C(=O)C2CCN(S(=O)(=O)c3cccc4nsnc34)CC2)CC1` as the compound, how does the inhibition read?
Answer: -1.01% (inactive)

Question: Which inhibition does the source give for `COc1cc(C(=O)Oc2ccccc2N)cc(OC)c1OC` here?
Answer: -1.18% (inactive)

Question: With `O=Nc1ccc(O)c2ncccc12` as the compound, how does the inhibition read?
Answer: 25.1% (inactive)

Question: `Oc1ccc(N=Nc2ccccc2C(F)(F)F)c2cccnc12` was tested. Which inhibition did it give?
Answer: 9.97% (inactive)

Question: For `COc1cccc(C2CC(=O)Nc3c2c(=O)n(C)c(=O)n3C)c1OC` (stereo unspecified), which inhibition is on record?
Answer: 10.5% (inactive)

Question: With `CC(C)Oc1ccccc1C1CC(=O)Nc2c1c(=O)n(C)c(=O)n2C` (stereo unspecified) as the compound, how does the inhibition read?
Answer: 0.23% (inactive)

Question: For `O=C(CCCC(=O)OCC(F)(F)C(F)F)Nc1ccccc1F`, which inhibition is on record?
Answer: 0.88% (inactive)

Question: For `O=C(O)C1CCCCC1C(=O)Nc1nc(-c2cccs2)cs1` (stereo unspecified), which inhibition is on record?
Answer: -11.2% (inactive)

Question: `CC(=O)OC1COC(n2ccc3cc([N+](=O)[O-])ccc32)C(OC(C)=O)C1OC(C)=O` (stereo unspecified) was tested. Which inhibition did it give?
Answer: -8.03% (inactive)

Question: With `CC(=O)O[C@@H]1[C@@H](OC(C)=O)[C@H](n2ccc3cc([N+](=O)[O-])ccc32)OC[C@@H]1OC(C)=O` as the compound, how does the inhibition read?
Answer: 11.9% (inactive)

Question: For `CCOc1ccc(-c2nc(CSc3nnc(N)s3)cs2)cc1`, which inhibition is on record?
Answer: -2.32% (inactive)

Question: How did the inhibition turn out when `CC(=O)c1ccc(OC(=O)CCN2c3ccccc3Sc3ccccc32)cc1` was run?
Answer: 3.97% (inactive)

Question: For `CN1CCN(C(=O)c2cc(-c3ccco3)on2)CC1`, which inhibition is on record?
Answer: -6.26% (inactive)

Question: `O=C(c1cc(-c2ccco2)on1)N1CCOCC1` was tested. Which inhibition did it give?
Answer: 5.5% (inactive)

Question: Which inhibition does the source give for `O=C(c1ccc(NS(=O)(=O)c2ccccc2)cc1)N1CCN(Cc2ccc3c(c2)OCO3)CC1` here?
Answer: -2.32% (inactive) and -6.24% (inactive)

Question: How did the inhibition turn out when `CCc1ccc(N(CC)C(=O)Cc2c(C(=O)O)n(C)c3ccccc23)cc1` was run?
Answer: 3.87% (inactive)

Question: Which inhibition does the source give for `C=CCOC(=O)C1=C(C)N=C2SCCC(=O)N2C1c1ccc(OC(=O)c2ccco2)cc1` (stereo unspecified) here?
Answer: -4.13% (inactive)

Question: `Cn1c(-c2cnn(-c3ccccc3)c2-n2cccc2)n[nH]c1=S` was tested. Which inhibition did it give?
Answer: -6.44% (inactive)

Question: `CCN(CC)Cc1cc(C(C)=O)ccc1O` was tested. Which inhibition did it give?
Answer: 1.01% (inactive)

Question: Which inhibition does the source give for `CCc1oc(C(=O)O)cc1CN(CC)CC` here?
Answer: 19% (inactive)

Question: Which inhibition does the source give for `O=C(COC(=O)c1cc(=O)[nH]c2ccccc12)Nc1nccs1` here?
Answer: 0.86% (inactive)

Question: `Cc1ccc(C(=O)C2=C(O)C(=O)N(c3ncccn3)C2c2ccc(Cl)cc2)o1` (stereo unspecified) was tested. Which inhibition did it give?
Answer: -30.5% (inactive)

Question: Which inhibition does the source give for `Cc1ccc(C(=O)C2=C(O)C(=O)N(c3ncccn3)C2c2ccc(Br)cc2)o1` (stereo unspecified) here?
Answer: 10.3% (inactive)

Question: Which inhibition does the source give for `Cc1ccc(-n2c(-c3ccccc3)nnc2-c2cccs2)cc1` here?
Answer: -9.97% (inactive)

Question: With `O=C(CCc1ccc(S(=O)(=O)NCc2ccccc2)cc1)N1CCN(Cc2ccc3c(c2)OCO3)CC1` as the compound, how does the inhibition read?
Answer: 1.72% (inactive)

Question: `CCCCC1=CC2=CC(=O)C(C)(OC(=O)CC)C(=O)C2=CN1CCc1ccccn1` (stereo unspecified) was tested. Which inhibition did it give?
Answer: 21.2% (inactive)

Question: `COC(=O)CCC(=O)OC1(C)C(=O)C=C2C=C(C3CC3)N(c3cccc(C#N)c3)C=C2C1=O` (stereo unspecified) was tested. Which inhibition did it give?
Answer: 11.9% (inactive)

Question: `COC(=O)CCC(=O)OC1(C)C(=O)C=C2C=C(C3CC3)N(CCc3ccccn3)C=C2C1=O` (stereo unspecified) was tested. Which inhibition did it give?
Answer: -2.65% (inactive)

Question: `CC1(C)CC(=O)CC(C)(C)N1OC(=O)c1ccco1` was tested. Which inhibition did it give?
Answer: 0.85% (inactive)

Question: How did the inhibition turn out when `CN1/C(=C\C(=O)COC(=O)c2ccco2)C(C)(C)c2ccccc21` was run?
Answer: 3.26% (inactive)

Question: Which inhibition does the source give for `CCCCC1=CC2=CC(=O)C(C)(OC(=O)CC)C(=O)C2=CN1Cc1ccccc1` (stereo unspecified) here?
Answer: 25% (inactive)

Question: For `COC(=O)CCC(=O)OC1(C)C(=O)C=C2C=C(C3CC3)N(C3CCCCC3)C=C2C1=O` (stereo unspecified), which inhibition is on record?
Answer: 17.8% (inactive)

Question: With `COCCN1C=C2C(=O)C(C)(OC(=O)CCC(=O)OC)C(=O)C=C2C=C1C1CC1` (stereo unspecified) as the compound, how does the inhibition read?
Answer: 10.6% (inactive)

Question: With `CCN(CC(=O)NC)S(=O)(=O)c1ccc(Br)cc1` as the compound, how does the inhibition read?
Answer: 0.33% (inactive)

Question: How did the inhibition turn out when `CCc1ccccc1NC1=NCC(=O)N1Cc1ccc(OC)cc1` was run?
Answer: -4.85% (inactive)

Question: How did the inhibition turn out when `CCCCCC(O)(c1ccc(OCC)cc1)C(CN1CCOCC1)c1ccccc1` (stereo unspecified) was run?
Answer: -5.23% (inactive)

Question: For `COc1cccc(NC(=O)CN2C(=O)COc3ccc(S(=O)(=O)N4CCC(C)CC4)cc32)c1`, which inhibition is on record?
Answer: -1.2% (inactive)

Question: Which inhibition does the source give for `OCCC1CN(Cc2cccc3nonc23)CCN1Cc1ccsc1` (stereo unspecified) here?
Answer: 21.2% (inactive)

Question: For `CC(C)CCNC(=O)C(c1ccco1)N(CC1CCCO1)C(=O)Cn1nnc2ccccc21` (stereo unspecified), which inhibition is on record?
Answer: 18.9% (inactive)

Question: How did the inhibition turn out when `COc1ccc(CN2C=C3C(=O)C(C)(OC(=O)C4CCCC4)C(=O)C=C3C=C2c2ccsc2)cc1` (stereo unspecified) was run?
Answer: 31% (inactive)

Question: With `COC/C=C/C1=CC2=CC(=O)C(C)(OC(=O)c3cnc4ccccc4n3)C(=O)C2=CN1C(CO)CO` (stereo unspecified) as the compound, how does the inhibition read?
Answer: 19.5% (inactive)

Question: Which inhibition does the source give for `CCCCC1=CC2=CC(=O)C(C)(OC(=O)CC)C(=O)C2=CN1C1CCCCC1` (stereo unspecified) here?
Answer: 18.3% (inactive)

Question: For `C=CCN1C=C2C(=O)C(C)(OC(=O)C3CCCC3)C(=O)C=C2C=C1c1ccsc1` (stereo unspecified), which inhibition is on record?
Answer: 22.2% (inactive)

Question: How did the inhibition turn out when `COC(=O)CCC(=O)OC1(C)C(=O)C=C2C=C(C3CC3)N(c3ccccc3)C=C2C1=O` (stereo unspecified) was run?
Answer: 21.6% (inactive)

Question: For `CC1(OC(=O)C2CCCC2)C(=O)C=C2C=C(c3ccsc3)N(CCCCO)C=C2C1=O` (stereo unspecified), which inhibition is on record?
Answer: 21.2% (inactive)

Question: `CCOC(=O)C1=C(COC(=O)Cc2ccccc2)NC(=O)NC1C` (stereo unspecified) was tested. Which inhibition did it give?
Answer: 2.89% (inactive)

Question: For `CCCS(=O)(=O)c1nc(S(=O)(=O)c2ccc(C)cc2)c(N2CCCC2)s1`, which inhibition is on record?
Answer: -10.9% (inactive)

Question: How did the inhibition turn out when `O=C1C2CC=CCC2C(=O)N1c1ncn[nH]1` (stereo unspecified) was run?
Answer: 0.84% (inactive)

Question: `COc1cccc(OC)c1C(=O)Nc1ccccc1NC(=O)c1c(OC)cccc1OC` was tested. Which inhibition did it give?
Answer: -6.67% (inactive)

Question: For `O=[N+]([O-])c1ccc(/C=N/n2cn[nH]c2=S)cc1`, which inhibition is on record?
Answer: 0.85% (inactive)

Question: How did the inhibition turn out when `O=S(=O)(NC1CC1)c1ccc(S(=O)(=O)N2CCc3ccccc32)cc1` was run?
Answer: 18.3% (inactive)

Question: Which inhibition does the source give for `COc1cc2c(cc1OC)C1c3ccc(OC)c(OC)c3OCC1(O)C2` (stereo unspecified) here?
Answer: -4.73% (inactive)

Question: With `CCN(CC(=O)Nc1ccc(OC)cc1)C(=O)c1ccc2c(=O)n3c(nc2c1)CCC3` as the compound, how does the inhibition read?
Answer: -5.14% (inactive)

Question: How did the inhibition turn out when `CC1CNC(=S)N(c2ccc(F)cc2)C1=O` (stereo unspecified) was run?
Answer: -6.26% (inactive)

Question: With `O=C1/C(=C/c2ccco2)N=C(N2CCCCC2)N1c1ccccc1` as the compound, how does the inhibition read?
Answer: 23.7% (inactive)

Question: For `O=C1/C(=C\c2cccnc2)SC(=S)N1c1ccc(F)cc1`, which inhibition is on record?
Answer: 1.49% (inactive)

Question: How did the inhibition turn out when `CCOc1cccc(/C=C2\NC(=S)N(c3ccccc3)C2=O)c1O` was run?
Answer: 8.76% (inactive)

Question: `O=C1C(Cc2ccccc2)NC(=S)N1c1ccccc1` (stereo unspecified) was tested. Which inhibition did it give?
Answer: -3.85% (inactive)

Question: `CN(C)/C=C1\NC(=S)N(c2ccccc2)C1=O` was tested. Which inhibition did it give?
Answer: -8.51% (inactive)
